High-throughput results (PubChem)
RORgamma inh = qHTS for inhibitors of ROR gamma transcriptional activity | Nuclear receptor ROR-gamma (Mus musculus), P51450 | Drosophila S2 Gal4-RORgamma UAS-luciferase reporter, 20 h | Potency, µM (titrated, usually from 53.6 µM), without a hit: at the highest dose activity change, negative = inhibition, usual class: inhibitors | actives 5.4% (n = 310,000); further: potency means the concentration at half of the fitted maximal effect; nearly all actives have a fitted effect of over 60% in size
Target sequence (P51450 whole entry, looked up, the tested form may be a part): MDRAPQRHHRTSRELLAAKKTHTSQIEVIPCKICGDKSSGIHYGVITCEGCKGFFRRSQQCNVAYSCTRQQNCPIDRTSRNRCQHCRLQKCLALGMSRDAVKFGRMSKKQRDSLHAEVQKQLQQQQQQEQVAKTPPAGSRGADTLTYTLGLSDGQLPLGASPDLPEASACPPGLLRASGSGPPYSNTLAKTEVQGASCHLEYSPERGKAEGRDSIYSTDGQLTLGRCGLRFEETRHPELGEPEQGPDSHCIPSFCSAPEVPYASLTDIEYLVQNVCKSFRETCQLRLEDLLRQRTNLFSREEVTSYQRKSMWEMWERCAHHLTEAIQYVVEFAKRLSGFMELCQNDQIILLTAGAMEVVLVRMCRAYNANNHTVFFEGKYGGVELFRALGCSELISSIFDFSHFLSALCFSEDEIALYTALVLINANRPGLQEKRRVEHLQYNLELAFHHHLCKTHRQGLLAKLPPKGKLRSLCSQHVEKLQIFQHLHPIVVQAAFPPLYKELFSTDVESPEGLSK
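A Gal4/UAS one-hybrid system in insect cells: metallothionein-promoter Gal4–ROR gamma fusion plus Photinus luciferase reporter. Copper sulfate 700 uM final, 20 hr ambient incubation, luminescent detection after 10 min with reagent.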
ELG1 repair inh = qHTS screen for small molecules that inhibit ELG1-dependent DNA repair in human embryonic kidney (HEK293T) cells expressing luciferase-tagged ELG1; HEK293T ELG1-luciferase reporter, luminescence, 16 h; DNA damage induced by 5-fluorouridine; actives 2.3% (n = 330,000); Potency, µM (doses to about 46.1 µM), inactives show top-dose activity change, negative = inhibition, hits mostly inhibitors; further: potency means the concentration at half of the fitted maximal effect; nearly all actives have a fitted effect of over 55% in size
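Quantitative HTS, concentration-response format. 2,000 cells/well co-treated with 5-fluorouridine and compound, 16 hr in 5% CO2 at 37 °C; ONE-Glo luminescence read after 30 min.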
IL1B secr inh = qHTS for Inhibitors of Inflammasome Signaling: IL-1-beta AlphaLISA Primary Screen. actives 4.7% (n = 360,000). THP-1 LPS/ATP IL-1B secretion, AlphaLISA, 16 h; active compounds read low. activity change, % at 57.5 µM; in the data active means activity change below about -50%; inconclusive means mostly about -30% to -49%
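Secreted IL-1B measured by AlphaLISA bead assay after 16 h compound exposure of THP-1 cells; compounds (final up to 57.5 uM) added 1 h before LPS (250 ng/mL) and ATP (1.25 mM) stimulation; lower signal means less secretion.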
TDP1 cell noCPT = qHTS for Inhibitors of human tyrosyl-DNA phosphodiesterase 1 (TDP1): qHTS in cells in absence of CPT; DT40 Tdp1-/- hTDP1 cells, no CPT, ATP luminescence, 48 h; Potency, µM (highest dose often 46.2 µM), without a hit: at the top dose activity change, negative = growth inhibition, hits mostly inhibitors; actives 15% (n = 420,000); further: potency means the concentration at half of the fitted maximal effect; nearly all actives have a fitted effect of over 55% in size
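Chicken DT40 Tdp1-/- cells stably complemented with human TDP1 were seeded at 400 cells/well with DMSO in place of 20 nM camptothecin. After compound pinning, cells grew at least 48 hr at 37 °C; viability read by CellTiter-Glo luminescence.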
VP16 counter = VP16 counterscreen qHTS for inhibitors of ROR gamma transcriptional activity. Drosophila S2 Gal4-VP16 UAS-luciferase, luminescence, 20 h. Potency, µM (titrated, usually from 53.6 µM), inactives show top-dose activity, negative = inhibition, most hits filed as inhibitors. actives 3.5% (n = 310,000). AID 2546, 2010;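 further: Gal4-VP16 expression switched on by copper sulfate through the metallothionein promoter; potency means the concentration at half of the fitted maximal effect; nearly all actives have a fitted effect of over 50% in size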
DT40 TDP1 CPT = qHTS for Inhibitors of human tyrosyl-DNA phosphodiesterase 1 (TDP1): qHTS in cells in presence of CPT. chicken DT40 Tdp1-/-;hTDP1 cells + 20 nM CPT, ATP luminescence, 48 h. Potency, µM (top dose mostly 46.2 µM), inactives show top-dose activity change, negative = growth inhibition, hits mostly inhibitors. actives 12% (n = 420,000). AID 686979, 2013; further: potency means the concentration at half of the fitted maximal effect; nearly all actives have a fitted effect of over 55% in size
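Cell growth measured by CellTiter-Glo luminescence after a minimum 48 h, 37 C compound exposure with 20 nM CPT in Tdp1-knockout DT40 cells stably expressing hTDP1, seeded 400/well; qHTS titration format.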
* = called active by the depositor; i = inactive; ? = inconclusive; . = no result given; [ ] = dose if it differs, or a comment. Most compounds without a hit are left out; they make up all but 21% or so of the library. Unless noted, the call rests on the fitted dose curve; in most records, active means well fitted curve in the direction sought with a large enough effect; inconclusive means small, poorly fitted or top-dose-only effect, or another doubt; inactive means no such curve, though single readings can be large; an effect the other way counts as inactive or inconclusive. On the % scale 0 is the no-effect control and ±100 the full control effect.

SMILES | RORgamma inh | ELG1 repair inh | IL1B secr inh | TDP1 cell noCPT | VP16 counter | DT40 TDP1 CPT
CCCCC1=CC2=C(c3ccco3)C(=O)C(C)(OC(=O)c3ccc(OC)cc3)C(=O)C2=CN1Cc1ccccc1 (stereo unspecified) | -34% | 0% | 3 | 4.6µM* | 4% | 5.2µM*
CNc1nc(-c2c(C)noc2C)nc2ccccc12 | 23% | . | . | -1% | ? | 2%
Cc1ccnc(NC(=O)c2ccc(S(=O)(=O)NCc3ccco3)cc2)c1 | . | 4% | -1 | ? | . | 21µM*
Cc1ccc2oc(-c3ccc(NC(=O)CCC(=O)O)cc3)nc2c1 | . | . | . | 3% | . | 2%
CN1CCN(S(=O)(=O)c2cccc(C(=O)Nc3sc4c(c3-c3nc5ccccc5[nH]3)CCCC4)c2)CC1 | -10% | ? | 42 | 13µM* | -3% | 15µM*
CCS(=O)(=O)c1nc(S(=O)(=O)c2ccc(Cl)cc2)c(NCCN2CCOCC2)s1 | -19% | 5% | -1 | 2% | ? | -11%
COc1nn(-c2ccccc2)c(=O)c(Cl)c1Cl | ? | ? | -96* | 4.6µM* | 11µM* | 5.2µM*
CC(C)Cn1c(CNC(=O)c2ccccc2)nc2ccccc21 | 16µM* | -16% | ? | ? | ? | -29%
Cc1c(C)c2ccc(OCC(=O)N(C)C3CCS(=O)(=O)C3)c(C)c2oc1=O (stereo unspecified) | -1% | 13% | -29 | -5% | -2% | -12%
OC1CNc2c(ccc3ccccc23)C1 (stereo unspecified) | . | . | -4 | -1% | . | -1%
O=C(COc1ccccc1)N1CCN(c2nnc(-c3ccccc3)c3ccccc23)CC1 | 18% | ? | -18 | 16µM* | -3% | 13µM*
CC1(C(=O)Nc2ccc3c(c2)OCCO3)CCN1C(=O)Cc1ccc(-c2ccccc2)cc1 (stereo unspecified) | . | . | 10 | ? | . | ?
CC(=O)C1=C(C)NC(SCc2cccc([N+](=O)[O-])c2)=C(C#N)C1c1ccco1 (stereo unspecified) | 34% | ? | -66* | ? | 8% | ?
O=c1c2ccccc2n2c(-c3ccc(F)cc3)nnc2n1Cc1ccccc1 | 28% | 4% | 8 | -27% | -7% | -5%
COC(=O)C1=C(C)N(Cc2ccccc2)C(=NCc2cc(OC)c(OC)c(OC)c2)N[C@H]1c1ccccc1 | -21% | -18% | ? | 15µM* | -6% | 21µM*
CCc1ccc(C(=O)CSC2=C(C#N)C(c3ccco3)C(C(C)=O)=C(C)N2)cc1 (stereo unspecified) | 6.3µM* | -29% | . | ? | ? | ?
COc1cc(C(=S)N2CCCC2)ccc1OS(=O)(=O)c1ccc(NC(C)=O)cc1 | 48% | ? | -27 | ? | 7% | 15µM*
CN[C@H]1CCc2cc(OC)c(OC)c(OC)c2-c2ccc(N(C)CC(OC)OC)c(=O)cc21 | -13% | ? | 48 | 6.5µM* | -14% | 7.3µM*
COc1ccc(Cc2nc3ccc(C(=O)N(C)CCc4cnn(C)c4)cc3o2)cc1OC | . | ? | i | 8.2µM* | . | ?
C=CCOC(=O)/C(=C/c1cccc2ccccc12)NC(=O)c1ccccc1 | 45% | ? | -10 | 23µM* | ? | 29µM*
Cc1ccc(S(=O)(=O)N2CCOC23CCN(C(=O)c2cc(Cl)ccc2Cl)CC3)cc1 | -19% | ? | -24 | ? | 8% | ?
COc1cc(C=CC(=O)c2cc(OC)c(OC)c(OC)c2)cc(OC)c1OC | . | . | 0 | 5.8µM* | . | 5.8µM*
O=C(O)C(Cc1ccc2c(c1)oc1ccccc12)NCP(=O)(O)O (stereo unspecified) | 14% | . | . | . | -11% | .
CCc1ccc(C(=O)c2cn(CC(=O)Nc3ccc(OC)c(Cl)c3)c3nc(C)ccc3c2=O)cc1 | . | . | . | ? | . | -22%
Cn1cnc2c(=O)oc3ccc(S(=O)(=O)N4CCN(c5cccc(Cl)c5)CC4)cc3c21 | . | . | . | -4% | . | -6%
SMILES | RORgamma inh | ELG1 repair inh | IL1B secr inh | TDP1 cell noCPT | VP16 counter | DT40 TDP1 CPT
Cc1cc2c(cc1C)C(c1cccc([N+](=O)[O-])c1)CC(=O)N2 (stereo unspecified) | ? | -5% | 14 | 18µM* | -2% | 23µM*
COc1cc(-c2cc(=O)c3c(O)c(OC)c(OC)cc3o2)cc(OC)c1O | 0% | -28% | -19 | ? | -1% | 16µM*
CCc1cccc(C)c1NC(=O)CN1C(=O)c2cccc3cccc1c23 | . | . | . | -18% | . | -15%
Cc1ccccc1Nc1c(-c2ccc(O)cc2)nc2c(C)cccn12 | . | . | . | ? | . | 16µM*
COc1ccc(-c2cc(=O)oc3c(C)c(OC(C)C(=O)NCc4ccccn4)ccc23)cc1 (stereo unspecified) | -16% | ? | -9 | 26µM* | 1% | ?
O=C(COc1ccccc1F)OCC(=O)c1ccc([N+](=O)[O-])cc1 | . | 0% | ? | -26% | . | ?
CCCCSc1nc(C)cc(C)c1S(=O)(=O)c1ccccc1C | -3% | -2% | 19 | ? | ? | 18µM*
O=C(O)c1ccccc1C(=O)OCC1CCC(=NO)CC1 (stereo unspecified) | . | . | 5 | -16% | . | 5%
CCCNC(=O)C1(C)CCCN(C(=O)c2cc(F)ccc2C)C1 (stereo unspecified) | . | . | 0 | 2% | . | -7%
COc1ccc(C(=O)/C(Br)=C\C(=O)O)cc1 | . | . | . | ? | . | 2.7µM*
CCOC(=O)c1ccc2nc(C)c(CCC(C)=O)c(Cl)c2c1 | 2% | ? | 4 | -2% | -8% | -8%
O=C(Cn1cnc2ccccc21)Nc1ccc2c(c1)OCCCO2 | . | ? | 0 | 2.3µM* | . | 8.2µM*
O=C(Nc1ccc2ccccc2n1)c1ccc(Cl)cc1 | -43% | ? | 40 | ? | -5% | 6%
O=C1c2ccccc2C(c2nnnn2Cc2ccccc2)N1CCc1ccc(O)cc1 (stereo unspecified) | . | . | 10 | -23% | . | -13%
Cc1ccc(C)c(N2CCN(C(=O)c3ccc(-c4nc(COc5ccccc5)c(C)o4)cc3)CC2)c1 | . | . | . | 15µM* | . | 23µM*
COc1cccc(-c2cnc3c(NC=O)cc(-c4cccc(C(=O)N(C)C)c4)cn23)c1 | . | . | 148 | ? | . | ?
